Most compounds without a hit are left out; they make up all but 6.1% or so of the library.
D3 ag: qHTS of D3 Dopamine Receptor Agonist: qHTS. D(3) dopamine receptor (Homo sapiens), P35462. D3R DiscoveRx beta-arrestin cells, luminescence, 90 min. max activation, %. 410,000 tested, 0.58% active. AID 652048, 2013; in the data active = max activation above about 30%; also: 0% is about no effect
Target sequence (P35462 whole entry, looked up): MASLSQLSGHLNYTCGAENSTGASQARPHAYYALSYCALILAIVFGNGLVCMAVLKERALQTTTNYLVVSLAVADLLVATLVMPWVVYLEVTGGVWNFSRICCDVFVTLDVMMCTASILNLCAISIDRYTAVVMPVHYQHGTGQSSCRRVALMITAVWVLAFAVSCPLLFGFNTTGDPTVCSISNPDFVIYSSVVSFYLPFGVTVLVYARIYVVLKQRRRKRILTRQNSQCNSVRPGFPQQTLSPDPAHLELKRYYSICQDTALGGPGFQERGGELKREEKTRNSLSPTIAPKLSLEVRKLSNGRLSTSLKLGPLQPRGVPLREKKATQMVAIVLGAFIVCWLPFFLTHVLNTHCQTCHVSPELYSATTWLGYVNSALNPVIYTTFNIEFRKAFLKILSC
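Agonist mode: compounds and dopamine controls were applied to plated cells for 90 min at 37 degrees C after an overnight attachment at 1500 cells/well. Luminescent read-out followed 30 - 60 minutes at room temperature with DiscoveRx detection reagent.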
D3 antag: qHTS of D3 Dopamine Receptor Antagonist: qHTS; max response, negative = inhibition, %; D3R cells, DiscoveRx beta-arrestin luminescence, antagonist mode; hits give low values; 360,000 tested, 2.5% active; D(3) dopamine receptor (Homo sapiens), P35462; in the data active = max response below about -50%; inconclusive = no clear call, values can overlap the other calls; also: % is scaled to controls: 0 for no effect and ±100 for the full control effect
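Cells expressing the human receptor were seeded at 1500 cells/well, incubated overnight at 37 degrees C in 5% CO2, then exposed to library compounds with dopamine controls for 90 minutes at 37 degrees C before luminescent detection.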
D1 PAM: Potentiators of Human D1 Dopamine Receptor: qHTS. HEK293 TREx D1 cells, calcium flux, dopamine EC20 potentiation. potentiation, % at 10 µM. 360,000 tested, 0.036% active. AID 504651, 2011; in the data active = potentiation above about 30%; also: 0% is about no effect
D1 antag: Antagonist of Human D 1 Dopamine Receptor: qHTS; activity change, negative = inhibition, % at 10 µM; 360,000 tested, 3.2% active; HEK293 TREx D1 cells, calcium flux, dopamine EC80; hits give low values; D(1A) dopamine receptor (Homo sapiens), P21728; in the data active = activity change below about -30%; also: % is scaled to controls: 0 for no effect and ±100 for the full control effect
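Calcium flux readout: force-coupled, inducible Hek293 Trex D1 line, cells induced overnight at 30 C with tetracycline, dye-loaded 30–90 min at RT. Antagonism scored against EC80 dopamine challenge given 180 s after compound.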
D1 ag: Allosteric Agonists of the Human D1 Dopamine Receptor: qHTS; activation, % at 2 µM; D(1A) dopamine receptor (Homo sapiens), P21728; AID 504660, 2011; 360,000 tested, 1% active; HEK293 T-REx D1 cells, calcium flux, agonist mode; in the data active = activation above about 30%; also: 0% is about no effect
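Inducible HEK293 T-REx D1 cells, force-coupled to calcium signalling, were plated at 4000 cells/well with tetracycline and held overnight at 30 C. After no-wash calcium dye loading, compound-evoked calcium rise over 180 s flagged agonists.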
Starred values were filed as active, the others as inactive; u = inconclusive; x = no result shown.

SMILES	D3 ag	D3 antag	D1 PAM	D1 antag	D1 ag
COC(=O)c1cc(NC(=O)c2cccc(C(F)(F)F)c2)c(=O)oc1C	3.5	3.9	-4.9	-14.7	0.6
COc1ccc(F)cc1C(=O)C1CCCN(Cc2c(C)n(C)n(-c3ccccc3)c2=O)C1 (stereo unspecified)	-19.8	-55.3*	-1.4	1.8	0.2
CCc1ccc(C2N=C(N)Nc3nc4ccccc4n32)cc1 (stereo unspecified)	-10.7	x	-3.2	-14.1	4.0
Cc1ccccc1NC(=O)CSc1nccn1C	7.0	x	-3.0	-22.4	0.9
COc1cccc(CN(Cc2ccco2)C(c2ccc(F)cc2)c2nnnn2C(C)(C)C)c1 (stereo unspecified)	6.7	u	-12.6	-34.0*	22.7
S=c1[nH]nc(-c2cccnc2)n1C1CCCCC1	-4.8	-5.7	5.2	-0.6	1.3
CC(=O)c1cccc(OCC(O)CNCC2COc3ccccc3O2)c1 (stereo unspecified)	36.6*	-51.1*	-12.7	-47.6*	45.0*
COc1cccc(CN2CCNC(=O)C2CC(=O)NCCn2ccc3ccccc32)c1OC (stereo unspecified)	2.0	18.1	-7.3	-85.2*	0.8
COc1ccc(NC(=O)CCn2c(-c3ccc(F)cc3)cc(C(C)=O)c2C)c(OC)c1	-1.5	x	-7.4	6.8	3.4
COc1ccccc1/C=C/c1nc2ccc(OC(C)=O)cc2c(=O)o1	1.3	-0.9	-2.9	11.0	0.2
O=C(Nc1ccc(S(=O)(=O)N2CCOCC2)cc1)c1ccc(CN2CCc3ccccc3C2)cc1	-11.0	-54.2*	-11.3	-27.0	26.2
Oc1ccccc1-c1nc(N2CCN(Cc3ccccc3)CC2)c2ccccc2n1	2.3	-1.5	0.3	5.0	2.1
O=C(CN1CCN(S(=O)(=O)c2ccc(Br)cc2)CC1)N/N=C/c1ccc(Cl)c([N+](=O)[O-])c1	-9.4	-70.2*	-7.2	-4.2	1.5
O=C(/C=C\c1ccccc1)Oc1cccc2cccnc12	-5.6	-58.6*	-5.2	6.0	8.0
CC(=O)NC(=S)Nc1ccc(S(=O)(=O)N2CCOCC2)cc1	3.7	8.1	-3.8	-8.0	0.7
Cc1nc(N2CCCC2)c2c(C(=O)N3CCN(c4cccc(C)c4C)CC3)c(C)oc2n1	0.2	x	-5.2	-3.9	-0.7
COc1cccc(CNC(=O)CCCNS(=O)(=O)c2cccs2)c1	6.1	0.0	-12.2	-91.6*	2.6
CCCCCCC(=O)O[C@H]1CC[C@H]2[C@@H]3CCc4cc(O)ccc4[C@H]3CC[C@]12C	-3.1	x	x	x	x
COc1ccc(C[C@H]2c3cc(O)c(OC)cc3CC[N+]2(C)[O-])cc1O (stereo partly specified)	-19.5	0.0	-7.2	-82.9*	5.0
CC(C)OCCCNC(=O)Cc1ccc(NC(=O)N2CCCCc3ccccc32)cc1	0.0	x	-4.0	6.0	2.5
O=C(NCCN1CCCCC1)Nc1cccc(C(F)(F)F)c1	-11.9	-57.6*	-5.0	-18.4	3.6
CC1=C(CO)C(=O)OC([C@@H](C)C2CC[C@H]3C4C[C@H]5O[C@]56[C@@H](O)C=CC(=O)[C@]6(C)C4CC[C@]23C)C1 (stereo partly specified)	-67.4	-135.6*	-1.6	-20.8	0.9
COc1ccc(C(=O)NCc2ccc3c(c2)CCN3C(=O)c2ccc(C)cc2)cc1	-17.3	x	-2.3	-8.7	4.2
CCn1cc(C2N3CC4(C)CN2CC(C)(C3)C4=O)c2ccccc21 (stereo unspecified)	-1.4	-19.1	x	-76.5*	1.3
CCC1Nc2ncnc(N3CCN(c4ccccn4)CC3)c2N(Cc2ccc(Cl)cc2)C1=O (stereo unspecified)	-54.1	-103.7*	-9.6	-6.9	-1.4
CCCCOC(=O)c1ccc(NC(=O)CC2NCCNC2=O)cc1 (stereo unspecified)	-1.4	x	-3.4	-4.6	0.3
Cc1nc(SCC(=O)Nc2cc(C)on2)c2c(=O)n(C)c(=O)n(C)c2n1	-5.3	11.6	-15.5	-63.9*	2.7

Screens deposited in PubChem BioAssay by National Center for Advancing Translational Sciences (NCATS).
